High-throughput results (PubChem)
NPC1 promoter act = qHTS Assay for NPC1 Promoter Activators | 320,000 tested, 2.4% active | AID 485313, 2010 | Huh7 NPC1 promoter luciferase reporter, 24 h | Potency, µM (series often up to 9.22 µM), inactives show at the highest dose activation, most hits filed as activators; further: % of control where 0% means no effect; nearly all actives have a fitted effect of over 60% in size
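Huh7 cells stably carrying NPC1 promoter–luciferase, plated in Opti-MEM with 10% FBS for 2 h, were exposed to compound in DMSO for 24 h at 37 °C; luciferase reagent was added for 10 min and luminescence read.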
FLuc modulator = qHTS profiling assay for firefly luciferase inhibitor/activator using purifed enzyme and Km concentrations of substrates (counterscreen for miR-21 project). Luciferin 4-monooxygenase (Photinus pyralis), P08659. purified FLuc, Km substrates, luminescence inhibition. Potency, µM (highest dose often 57.5 µM), for the others: at the top dose activity change, negative = inhibition, most hits filed as inhibitors. 360,000 tested, 6.9% active. AID 588342, 2011;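 further: plate controls were vehicle for no effect and reference inhibitor for full effect; nearly all actives have a fitted effect of over 55% in size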
Target sequence (P08659 whole entry, looked up): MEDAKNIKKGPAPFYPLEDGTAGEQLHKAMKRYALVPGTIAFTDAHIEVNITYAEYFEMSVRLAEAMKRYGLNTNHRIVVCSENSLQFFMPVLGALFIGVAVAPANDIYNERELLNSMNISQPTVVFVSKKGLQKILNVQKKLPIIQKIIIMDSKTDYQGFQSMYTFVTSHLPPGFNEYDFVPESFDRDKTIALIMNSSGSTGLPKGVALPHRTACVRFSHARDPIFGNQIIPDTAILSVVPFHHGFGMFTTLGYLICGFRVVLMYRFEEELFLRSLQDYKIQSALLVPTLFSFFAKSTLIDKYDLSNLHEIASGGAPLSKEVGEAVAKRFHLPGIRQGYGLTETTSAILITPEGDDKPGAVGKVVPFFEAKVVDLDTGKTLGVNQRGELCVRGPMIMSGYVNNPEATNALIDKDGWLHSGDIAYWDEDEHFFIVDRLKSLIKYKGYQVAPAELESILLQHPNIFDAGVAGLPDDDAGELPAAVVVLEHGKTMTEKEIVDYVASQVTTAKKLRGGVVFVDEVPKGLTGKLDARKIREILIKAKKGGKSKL
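Purified P. pyralis luciferase (10nM final) with 10uM D-luciferin and 10uM ATP (Km levels) in 50mM Tris acetate pH 7.5, 10mM Mg acetate, 0.01% Tween-20, 0.05% BSA; qHTS 6-point titration, ~60 µM downward; luminescence read.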
ELG1 DNA repair = qHTS screen for small molecules that inhibit ELG1-dependent DNA repair in human embryonic kidney (HEK293T) cells expressing luciferase-tagged ELG1; Potency, µM (highest dose often 46.1 µM), for inactives: at the highest dose activity change, negative = inhibition, most hits filed as inhibitors; HEK293T ELG1-luciferase reporter, luminescence, 16 h; DNA damage induced by 5-fluorouridine; 330,000 tested, 2.3% active; further: on the % scale 0 is the no-effect control and ±100 the full control effect; nearly all actives have a fitted effect of over 55% in size
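Quantitative HTS, concentration-response format. 2,000 cells/well co-treated with 5-fluorouridine and compound, 16 hr in 5% CO2 at 37 °C; ONE-Glo luminescence read after 30 min.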
SMN2 splice enh = qHTS Assay for Enhancers of SMN2 Splice Variant Expression. HEK293 SMN2-luciferase splicing reporter, luminescence, 30-36 h. Potency, µM (series often up to 46.1 µM), for inactives: at the top dose activity change, positive = activation, most hits filed as activators. 210,000 tested, 2.8% active. AID 1458, 2008; further: % of control where 0% means no effect; nearly all actives have a fitted effect of over 55% in size
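HEK293 cells carry an SMN2 minigene-luciferase reporter in which exon 7 inclusion puts luciferase in frame. Cells were seeded at 2000 cells/well, attached for 10-12 hours, then exposed to compounds for 30-36 hours at 37C before ONE-Glo luminescence.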
Rab9 prom act = qHTS Assay for Rab9 Promoter Activators. Huh7 Rab9 promoter-luciferase reporter, luminescence, 24 h. Potency, µM (series often up to 9.22 µM), for the others: at the highest dose activation, negative = inhibition, most hits filed as activators. 320,000 tested, 2.8% active. AID 485297, 2010; further: % of control where 0% means no effect; nearly all actives have a fitted effect of over 60% in size
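Huh7 cells stably carrying a Rab9 promoter-luciferase reporter, 1500 cells per well in OP-MEM I with 10% FBS, treated with compound 24 hours at 37C. Luciferase activity read by luminescence after 10 minutes with Amplite reagent.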
ELG1 genotoxic = qHTS screen for small molecules that induce genotoxicity in human embryonic kidney (HEK293T) cells expressing luciferase-tagged ELG1; 330,000 tested, 1.3% active; HEK293T ELG1-luciferase reporter, luminescence, 16 h; Potency, µM (titrated, usually from 46 µM), without a hit: top-dose activity change, positive = activation, usual class: activators; AID 504466, 2011; further: % of control where 0% means no effect; nearly all actives have a fitted effect of over 60% in size
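After overnight (16 hr) compound treatment at 37 °C, ELG1-luciferase HEK293T cells were lysed with ONE-Glo; luminescence quantified 30 min later at room temperature.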
An asterisk follows results filed as active; [ ] = another dose, or the depositor's remark. Compounds with a hit are over-represented: about 9.3% of the library has one in this group of screens. The call rests on the fitted dose curve; in most records, active means well fitted curve in the direction sought with a large enough effect; inconclusive means small, poorly fitted or top-dose-only effect, or another doubt; inactive means no such curve, though single readings can be large; an effect the other way counts as inactive or inconclusive. Potency means the concentration at half of the fitted maximal effect.

How did Cc1ccnc(Nc2nc(-c3ccc(O)cc3O)cs2)c1 do in these assays?
NPC1 promoter act: inconclusive; FLuc modulator: 16.9µM*; ELG1 DNA repair: 0.4%; Rab9 prom act: inconclusive; ELG1 genotoxic: 14.0%

How did Cc1noc(C)c1C(=O)Nc1nc2ccccc2s1 do in these assays?
NPC1 promoter act: 19.2%; FLuc modulator: 16.9µM*; ELG1 DNA repair: inconclusive; Rab9 prom act: inconclusive; ELG1 genotoxic: inconclusive

What do the screens show for `CCOC(=O)c1c(C)oc2nc(C)nc(N3CCN(c4ccc(C(C)=O)cc4)CC3)c12`?
FLuc modulator: 1.4%

Results for CCOC(=O)c1cnc(-n2nc(C)cc2C)nc1Nc1ccc(C)cc1 ?
NPC1 promoter act: -3.9%; FLuc modulator: -0.2%; ELG1 DNA repair: inconclusive; SMN2 splice enh: -48.8%; Rab9 prom act: -3.5%; ELG1 genotoxic: inconclusive

Results for O=C(Nc1nc2ccccc2n1CCN1CCOCC1)c1ccc(COc2ccccc2Br)o1 ?
NPC1 promoter act: -0.4%; FLuc modulator: -19.6%; ELG1 DNA repair: 20.6µM*; SMN2 splice enh: -26.9%; Rab9 prom act: -1.9%; ELG1 genotoxic: -13.7%

What do the screens show for `O=C1NC2(C=Cc3c(ccc4ccccc34)O2)Oc2ccccc21` (stereo unspecified)?
NPC1 promoter act: inconclusive; FLuc modulator: 6.01µM*; ELG1 DNA repair: inconclusive; SMN2 splice enh: -4.6%; Rab9 prom act: 28.4%; ELG1 genotoxic: 15.4%

How did CC(=O)c1cccc(NC(=O)N2CCCCCC2)c1 do in these assays?
NPC1 promoter act: -0.4%; FLuc modulator: -11.6%; ELG1 DNA repair: 15.0%; Rab9 prom act: 6.3%; ELG1 genotoxic: 1.3%

Results for CCOc1ccc(NC(=O)c2nsc(Cl)c2Cl)cc1 ?
NPC1 promoter act: 2.24µM*; FLuc modulator: 4.78µM*; ELG1 DNA repair: inconclusive; Rab9 prom act: 1.41µM*; ELG1 genotoxic: 4.61µM*

Results for O=C(Nc1ccccc1)c1ccc(S(=O)(=O)N2CCCCC2)cc1 ?
NPC1 promoter act: 0.3%; FLuc modulator: -6.1%; ELG1 DNA repair: -12.5%; SMN2 splice enh: -12.1%; Rab9 prom act: 0.6%; ELG1 genotoxic: 2.1%

Results for CC(=O)Nc1ccc(OCc2cnc(Cl)s2)cc1 ?
NPC1 promoter act: 13.0%; FLuc modulator: -14.4%; ELG1 DNA repair: inconclusive; SMN2 splice enh: 11.8%; Rab9 prom act: 24.0%; ELG1 genotoxic: 9.5%

How did COc1ccc(OC)c(NC(=O)c2ccc(OC3CSC3)cc2)c1 do in these assays?
NPC1 promoter act: -1.8%; FLuc modulator: 10.7µM*; ELG1 DNA repair: inconclusive; SMN2 splice enh: -12.4%; Rab9 prom act: 0.4%; ELG1 genotoxic: 23.2%

How did COc1ccc(C(=O)/C=C2\NCC3c4ccccc4CCN3C2=O)cc1 (stereo unspecified) do in these assays?
NPC1 promoter act: 22.6%; FLuc modulator: 6.01µM*; ELG1 DNA repair: inconclusive; SMN2 splice enh: 9.0%; Rab9 prom act: inconclusive; ELG1 genotoxic: 0.1%

What do the screens show for `O=C(Nc1ccc(Br)c2cccnc12)c1ccc(Cn2cc(Cl)cn2)o1`?
NPC1 promoter act: -1.4%; FLuc modulator: 7.6%; ELG1 DNA repair: 0.0%; SMN2 splice enh: -11.0%; Rab9 prom act: -1.4%; ELG1 genotoxic: -0.5%

How did COc1cc(/C=N/NC(=O)CCNC(=O)c2ccccc2Cl)ccc1O do in these assays?
NPC1 promoter act: -2.0%; FLuc modulator: -9.3%; ELG1 DNA repair: 5.9%; SMN2 splice enh: -2.1%; Rab9 prom act: 5.6%; ELG1 genotoxic: -3.2%

What do the screens show for `CCOc1c(OC(C)=O)ccc(/C=C/c2ccc3cccc(OC(C)=O)c3n2)c1[N+](=O)[O-]`?
NPC1 promoter act: inconclusive; FLuc modulator: inconclusive; ELG1 DNA repair: inconclusive; SMN2 splice enh: 23.8%; Rab9 prom act: inconclusive; ELG1 genotoxic: -2.6%

How did Cc1ccc(S(=O)(=O)c2cnc(SCC(=O)Nc3ccc4c(c3)OCCO4)[nH]c2=O)cc1C do in these assays?
FLuc modulator: 10.7µM*; SMN2 splice enh: -2.9%

How did COc1ccccc1CNS(=O)(=O)c1c(C(=O)N2CCCCCC2)c(C)n(C)c1C do in these assays?
NPC1 promoter act: -3.7%; FLuc modulator: -2.3%; ELG1 DNA repair: 2.1%; Rab9 prom act: -1.1%; ELG1 genotoxic: -1.6%[9.26 µM]

Results for O=C(O)c1ccc(/C=C/c2nc3sc4c(c3c(=O)[nH]2)CCC4)cc1 ?
NPC1 promoter act: 5.1%; FLuc modulator: 19µM*; ELG1 DNA repair: -4.9%; SMN2 splice enh: -13.3%; Rab9 prom act: 12.9%; ELG1 genotoxic: 3.2%

What do the screens show for `CC1(C)CC(=O)C(N=Nc2ccc(Cl)cc2)=C(O)C1`?
NPC1 promoter act: -5.6%; FLuc modulator: 4.78µM*; ELG1 DNA repair: inconclusive; SMN2 splice enh: 14.1µM*; Rab9 prom act: 4.6%; ELG1 genotoxic: inconclusive

How did COc1cc2oc(=O)c3c(c2cc1OCC(=O)c1c(C)n(C)c2ccccc12)CCCC3 do in these assays?
NPC1 promoter act: -5.9%; FLuc modulator: 3.1%; ELG1 DNA repair: 9.7%; SMN2 splice enh: 0.7%; Rab9 prom act: -11.1%; ELG1 genotoxic: -1.2%

What do the screens show for `COc1cccc(OC)c1C(=O)Oc1ccc2c(c1)O/C(=C\c1ccncc1)C2=O`?
NPC1 promoter act: -3.3%; FLuc modulator: 0.8%; ELG1 DNA repair: 23.1µM*; SMN2 splice enh: -42.4%; Rab9 prom act: -7.5%; ELG1 genotoxic: -11.2%

What do the screens show for `COC(=O)c1sc(N2CCN(c3ccc(Cl)cc3)CC2)nc1N`?
NPC1 promoter act: -1.1%; FLuc modulator: -16.4%; ELG1 DNA repair: 23.1µM*; SMN2 splice enh: -64.9%; Rab9 prom act: -20.2%; ELG1 genotoxic: -4.8%

Results for COc1cnc(-c2cccc(C(F)(F)F)c2)nc1OC ?
NPC1 promoter act: -1.6%; FLuc modulator: -10.3%; ELG1 DNA repair: -9.1%; SMN2 splice enh: 3.1%; Rab9 prom act: 14.5%; ELG1 genotoxic: 3.0%

What do the screens show for `Cc1cc(C)nc(Sc2nc(Cl)nc(N(c3ccccc3)c3ccccc3)n2)n1`?
NPC1 promoter act: 3.7%; FLuc modulator: 2.7%; ELG1 DNA repair: inconclusive; SMN2 splice enh: 12.5%; Rab9 prom act: -4.5%; ELG1 genotoxic: inconclusive
